# Shown are actives, neighbours in structure and some others; about 2.8% of the full set was active somewhere.
# ATXN viability = reduces viability in counter-screen for ATXN expression inhibitors; hit rate 0.49% among 400,000; Potency, µM (doses to about 56.7 µM), most hits filed as cytotoxic; S2 cells (HEK-293 line with an ATXN2-luciferase reporter) viability, CellTiter-Fluor protease fluorescence, 24 h; AID 651635; also: nearly all actives have a fitted effect of over 40% in size
# ATXN2 expr inh = reduces ATXN2 reporter expression in HEK-293 cells | HEK-293 ATXN2-luciferase reporter, luminescence, 24 h | Potency, µM (titrated, usually from 57 µM), for the others: at the highest dose activity change, negative = inhibition, actives largely listed as inhibitors | hit rate 0.72% among 360,000; also: % is scaled to controls: 0 for no effect and ±100 for the full control effect; nearly all actives have a fitted effect of over 55% in size
#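 ATXN2-luciferase reporter cells (luciferase flanked by upstream and downstream ATXN2 gene portions) were treated 24 h at 37 °C with compounds at up to 57 uM. SteadyGlo luminescence gave expression; GF-AFC fluorescence gave viability.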
# HttQ103 aggreg = reduces HttQ103-GFP aggregates in PC12 cells; hit rate 1.1% among 220,000; PC12 HttQ103-GFP aggregates, Acumen cytometry, 40 h; AID 1688; Potency, µM (highest dose often 46.1 µM), for the others: top-dose activity change, negative = inhibition, hits mostly inhibitors; also: % is scaled to controls: 0 for no effect and ±100 for the full control effect; nearly all actives have a fitted effect of over 60% in size
#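 Read-out: GFP aggregate count by laser scanning cytometer (488 nm excitation, 500-530 nm emission, 1–25 µm objects >6 SD above background). Cells: PC12, inducible HTTex1-Q103-GFP, 100 nM tebufenozide; compounds titrated.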
# TGFb SMAD3 inh = inhibitors of TGF-b signaling. HepG2 CAGA-GFP TGF-b/SMAD3 reporter, GFP fluorescence, 18 h; TGF-beta stimulated, 500 pg/mL final. Potency, µM (series often up to 46.1 µM), for the others: at the top dose activity, negative = inhibition, usual class: inhibitors. hit rate 1.2% among 410,000; also: % is scaled to controls: 0 for no effect and ±100 for the full control effect; nearly all actives have a fitted effect of over 65% in size
#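 Using HEPG2 CAGA-GFP reporter cells at 1000 cells/well, we pinned test compounds, stimulated with recombinant TGF-beta (500 pg/mL final) and measured total well GFP after 18 h.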
# HTT ATP protect = protects HTT-Q103 PC12 cells, measured by ATP. PC12 HTT-Q103 induced, cytoprotection, ATP luminescence, 40 h. Potency, µM (titrated, usually from 56.4 µM), without a hit: cytoprotection (ATP increase), usual class: activators. hit rate 0.14% among 230,000. AID 1471; also: % of control where 0% means no effect; nearly all actives have a fitted effect of over 45% in size
#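 ATP quantification (ATPlite) reports survival of PC12 cells in which tebufenozide, 100 nM final, switches on Htt exon 1 with 103 glutamines linked to GFP; compounds are titrated.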
# HepG2 viability = HepG2 cytotoxicity, counter-screen for TGF-b inhibitors; hit rate 0.76% among 410,000; Potency, µM (top dose mostly 46.1 µM), for inactives: at the top dose activity change, negative = cytotoxicity, usual class: cytotoxic; HepG2 CAGA-GFP viability, ATP luminescence, 18 h; AID 588856
#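 CellTiter-Glo luminescence gave cytotoxicity after 18 hours at 37 degrees C. The cells were HepG2 CAGA-GFP in 1% FBS DMEM, stimulated with 500 pg/mL TGF-beta after compound addition. %Activity was normalised to no-cell wells (complete cell-killing) and DMSO (no toxicity), and curves were fitted and classified.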
# * hit, by the source's call; i = inactive; ? = inconclusive; · = no result given; ! = a repeat was not active; [ ] = another dose, or the depositor's remark. Calls follow the shape of the dose curve; as a rule, active = well fitted curve in the direction sought with a large enough effect; inconclusive = small, poorly fitted or top-dose-only effect, or another doubt; inactive = no such curve, though single readings can be large; an effect the other way counts as inactive or inconclusive. Potency is read from the fitted curve at half-maximal effect.
SMILES,ATXN viability,ATXN2 expr inh,HttQ103 aggreg,TGFb SMAD3 inh,HTT ATP protect,HepG2 viability
CC(=O)c1cc2ccccc2s1,i,3.3%,·,·,·,·
CO[C@H]1COC(=O)[C@H](C)NC(=O)C/C=C\[C@@H](C)[C@H](OC)COC(=O)C/C=C\[C@@H]1C,·,·,·,·,-0.4%[10 µM],·
CN1CCN(c2nc3c(=O)[nH]c(N)nc3n2C2OC(CO)C(O)C2O)CC1 (stereo unspecified),·,·,·,3.1%,·,31.7%
Cn1c(SCC(=O)Nc2cc(Cl)cc(Cl)c2)nnc1-c1ccc2nonc2c1,?,31.6µM*,15.3%[9.22 µM],?,-19.6%[10 µM],-58.7%
CCCCCc1cc(=O)oc2c(C(CCN3CCCC3)c3ccc4c(c3)OCO4)c(OC)cc(OC)c12 (stereo unspecified),·,·,·,?,·,-97.5%
Clc1ccc2c(NCCNc3ccnc4cc(Cl)ccc34)ccnc2c1,·,·,·,·,24.3%[10 µM],·
CCCCN(CC)CCCNC(=O)c1ccc2c(c1)N(Cc1ccc(C)cc1)C(=O)c1ccccc1S2,·,·,·,14.1µM*,·,11.2µM*
Cc1cc(N2CCN(c3nc4ccccc4s3)CC2)n2ncnc2n1,i,?,11.2µM*,2.0%,-18.6%,-28.9%
CC(C)CCNC(=O)Cn1c(SCc2cccc(F)c2)nc2ccncc21,·,·,·,-1.9%,·,-7.3%
Cc1ccc(O)c(C(=O)c2cnn(C(=O)COc3ccc(Cl)cc3)c2)c1,i,0.0%,5.62µM*,-3.3%,2.5%[10 µM],-6.9%
CCCc1cnc(Nc2nc(C(N)Cc3ccc(OC)cc3)cs2)nc1 (stereo unspecified),?,?,·,?,·,11.2µM*
CC1(S(=O)(=O)O)CC(=O)c2ccccc2C1=O (stereo unspecified),·,25.1µM*,·,?,·,-102.7%
COc1ccc(-c2cnnc(N/N=C/c3ccc(O)c(O)c3)n2)cc1,i,8.3%,11.2µM*,-20.1%,-59.4%[10 µM],-31.3%
COc1ccc(N2C(=O)CC(Sc3nnc(-c4ccccc4)o3)C2=O)cc1 (stereo unspecified),·,·,25.1µM*,-2.7%,-150.5%,-100.9%
N#Cc1ccc(C23CC4(C2)[C@H](CN(P(=O)(c2ccccc2)c2ccccc2)[C@@H]4c2ccccc2)C3c2ccc(Cl)nc2)cc1 (stereo partly specified),?,-37.3%,-38.3%[9.22 µM],12.6µM*,-44.4%,-28.7%
CCCS(=O)(=O)NCc1c(C)ncc2c1CCN(C(=O)c1cccc(Cl)c1F)C2,i,·,·,·,·,·
c1ccc(CCc2nn3c(-c4ccncc4)nnc3s2)cc1,i,48.7%,1.12µM*,24.7%,10.2%[10 µM],-5.3%
Cc1c(CCOC(=O)c2ccc(Cl)cc2Cl)sc[n+]1CC(=O)c1ccc(Br)cc1,i,·,·,?,·,14.1µM*
CC(=O)N1CCN(/[N+]([O-])=N/Oc2ccc([N+](=O)[O-])cc2[N+](=O)[O-])CC1,·,·,·,?,·,-98.4%
C=CCOC(=O)N[C@@H](CC(C)C)/C(C(=O)OC)=C(\C)NCc1ccccc1,·,·,·,·,19.7%,·
CC1=NN(c2nc3ccccc3[nH]2)C(=O)C1Cc1ccccc1 (stereo unspecified),?,10µM*,-25.2%[9.22 µM],?,-20.9%[10 µM],14.9%
COc1ccccc1N1C[C@@H]2C[C@@H](c3ccco3)N3CCC[C@@]23C1=O,i,-10.3%,7.08µM*,3.6%,-178.3%,3.2%
O=C1NC[C@@H](CCCCN2C[C@H](Cc3ccccc3)N(CC3CCCCC3)C(=O)C2=O)N(CC2CCCCC2)C1=O,14.1µM*,-7.9%,·,·,·,·
Cc1occc1C(=O)Nc1cccc(-c2nc(CNC(=O)c3ccc(N4CCCCC4)cc3)c(C)o2)c1,i,·,·,·,·,·
CC(/C=C/C=C/c1ccccc1)=N/NC(=O)c1ccc2c(c1)OCCO2,i,15.1%,-0.3%[9.22 µM],0.0%,12.4%[10 µM],11.2µM*
SMILES,ATXN viability,ATXN2 expr inh,HttQ103 aggreg,TGFb SMAD3 inh,HTT ATP protect,HepG2 viability
CC(C)(C)NC(=O)NC(=O)C[n+]1ccc(Cc2ccc([N+](=O)[O-])cc2)cc1,i,-27.1%,·,-2.1%,·,3.16µM*
Cc1sc2ccccc2[n+]1CCCC[n+]1c(C)sc2ccccc21,·,·,·,?,·,-31.1%
COc1ccccc1-c1oc2ccccc2c1C#CC1(N)CCCCC1,25.1µM*,?,·,?,·,-101.3%
CCCC(=O)N1CCCC(c2cc(C(=O)Nc3ccccc3)no2)C1 (stereo unspecified),i,11.2µM*,·,1.4%,·,10µM*
CCOc1cc(/C=N/N=C(N)N)ccc1OCc1ccc(Cl)cc1,31.6µM*,?,?,?,·,-95.1%
CC(=O)Nc1ccc(S(=O)(=O)N2CCc3nc(-c4ccccc4)c4c(c3C2)CO[C@@H](C)C4)cc1,·,·,·,·,-27.1%[10 µM],·
CCC/C=C/c1ccc(CN2C(CC(C)C)C(=O)N(Cc3cn(CCC4OCCCO4)nn3)CCS2(=O)=O)cc1 (stereo unspecified),·,?,·,12.6µM*,·,15.8µM*
COc1cc(/C=C/C(=O)N2CCN(C(=O)/C=C/c3cc(OC)c(OC)c(OC)c3)CC2)cc(OC)c1OC,i,41.5%,·,2.1%,·,6.2%
Cn1cc(C2=C(c3ccc(Cl)cc3Cl)C(=O)NC2=O)c2ccccc21,i,-13.1%,·,5.4%,31.6µM*!,9.0%
COc1cccc(N=Nc2c(N)[nH]n3c(=O)cc(-c4ccccc4)nc23)c1,?,?,10µM*,0.6%,-77.0%,-47.0%
CC(C)(C)c1onc(OCP(=O)(O)O)c1C[C@@H](N)C(=O)O,·,·,·,·,-4.8%[1.9 µM],·
OC[C@@H]1O[C@H](O)[C@@H](Cl)[C@H](O)[C@@H]1O,·,·,·,·,-13.6%[1.9 µM],·
C=C1C(=O)[C@@]23[C@H](O)C[C@@H]4C(C)(C)CC[C@H](O)[C@]4(C)[C@@H]2C[C@H](O)[C@@H]1[C@H]3O,17.8µM*,-2.9%,3.16µM*,12.6µM*,·,-77.3%
COc1ccc(NS(=O)(=O)c2ccc3c(c2)Cc2ccccc2-3)cn1,i,3.8%,11.2µM*,?,9.4%,-36.3%
N#CC[n+]1cccc(Br)c1,·,·,·,-0.8%,·,2.2%
Cc1ccccc1C1(CC(=O)N2CCCC(C)C2)CC(=O)N(Cc2cccnc2)C1=O (stereo unspecified),i,·,·,·,·,·
Cc1[nH]c(-c2ccc(F)cc2)cc1C(=O)N1CCN(c2cccc(Cl)c2)CC1,?,?,·,25.1µM*,·,-80.8%
Cc1cc(NC(=O)C23CCC(C)(C(=O)O2)C3(C)C)no1 (stereo unspecified),i,-12.8%,12.4%,-8.0%,13.7%[10 µM],0.4%
NC(C(=O)O)c1cccc(O)c1 (stereo unspecified),·,·,·,·,-69.1%,·
Fc1cc(F)cc(Nc2nc(Cl)nc(NC3CCCC3)n2)c1,25.1µM*,?,·,?,·,-59.6%
OCC1(Cc2ccccc2)CCN(Cc2cnc(-c3cccc4ccccc34)nc2)CC1,i,-1.7%,0.3%[9.22 µM],-8.8%,-15.4%[10 µM],-17.9%
CCCCCCCCCn1c2c(c(=N)c3c1CCC3)CCC2,?,2µM*,1.26µM*,4.47µM*,-51.7%[10 µM],-72.3%

# High-throughput results deposited in PubChem BioAssay by National Center for Advancing Translational Sciences (NCATS).
